From PubChem BioAssay (NCI) come the findings set out here.

This is part of a sample that, as a whole, favours compounds with a hit. Of some 83,000 tested, about 20% had one in any assay.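 For each line, cells grew in 96-well plates with the test compound present at a single concentration for 48 hours.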 Unmarked numbers belong to inactive results. Activity calls are given as the source filed them. The calls were made as follows: active = growth percent below 10; inactive = the rest.

The test system of the first assay is NCI-H522 lung. Description: NCI-60 one-dose screen, 48 h (100 = growth as untreated, 0 = no growth, -100 = all killed). As to conditions: 10 µM.
On to `CCNc1nc2c(cnn2C)c(=O)[nH]1`, for which the growth was 98.4%.

`O=[N+]([O-])c1cccc(N=Nc2ccc(O)cc2O)c1`: the growth is -11.1% (active). For the compound `CC(=O)/C(Cc1ccccc1)=N/O`, the growth was 74.3%.

Consider `CCn1c(=O)n(C)c2c(=O)n(C)c(=O)n(C)c21`, for which the growth was 96.1%. Same read-out and setting: the value for `O=P(O)(O)OCC(O)CO` (stereo unspecified) was 109%; that for `CCCCCCCCCCC1CO1` (stereo unspecified) was 102%; that for `CC(=O)OCCO` was 111%. Same read-out and setting: under `CC(=O)OCC(=O)[C@@]1(O)CC[C@H]2[C@@H]3CC[C@@H]4C[C@H](O)CC[C@]4(C)[C@H]3C(=O)C[C@@]21C` stands 90.4%; under `COc1cc2c3cc1Oc1c(OC)c(OC)cc4c1C(Cc1ccc(O)c(c1)Oc1ccc(cc1)CC3N(C)CC2)N(C)CC4` (stereo unspecified), -34.4% (active); under `COc1cccc(/C=N/NC(=S)NC2CC3CCC2C3)c1O` (stereo unspecified), 64.7%.

With `O=S(=O)(Cc1ccccc1)c1ccccc1`, the growth was 104%. The same measure, in the same setting: the value for `COc1cc2nn(-c3ccccc3N)nc2cc1OC` was 100%.

For `CC(=O)c1ccc(N=C(C#N)C2=C(O)c3ccccc3C2=O)cc1`, the growth was 78.6%.

In the case of `CC(=Nc1ccccc1)C1=C(O)C(Cc2cccc(F)c2)NC1=O` (stereo unspecified), the growth was -34.5% (active). On the same count and under the same terms, the value for `CCOC(=O)c1ccc(NC(=S)P(=O)(c2ccccc2)c2ccccc2)cc1` was 113%; that for `COCCOC(=O)c1ccc(C(C)C)cc1` was 79.7%. Take `CCCC(C)OCC(=O)O` (stereo unspecified): the growth was 101%. Same read-out and setting: under `O=c1[nH][nH]c(=O)c2cc([N+](=O)[O-])ccc12` stands 90.6%; under `O=[N+]([O-])c1ccc(N=Nc2ccc(O)c3ccccc23)cc1`, -14.2% (active); under `CCCCCCCCO`, 107%. The same measure, in the same setting: under `OCC(O)C(O)C(O)C(O)/C=N/O` (stereo unspecified) stands 94.9%; under `O=C(O)COCC(=O)O`, 94.3%; under `Cc1ccc(S(=O)(=O)O)c(C)c1`, 90.2%. On the same count and under the same terms, the value for `NC(=S)N/N=C/c1ccc(N)cc1` was 92.3%; that for `O=c1[nH]nc(SC2CCCCC2)c(=O)[nH]1` was 80.5%. With `CC1CC(O)C2C3(C)CCCC2(COC3=O)C12CCC1(CCOC1=O)O2` (stereo unspecified), the growth was 107%. The same measure, in the same setting: under `CCOc1ccc(Br)cc1/C=N\N=C\c1cc(Br)ccc1OCC` stands 104%; under `S=C1CCCCCN1`, 105%; under `CC1CCCCN1C(=S)Nc1ccc(S(=O)(=O)N2CCCCC2)cc1` (stereo unspecified), 73%. The same measure, in the same setting: under `COc1cc(C2c3cc4c(cc3C3OC(=O)C2C3CO)OCO4)cc(OC)c1OC` (stereo unspecified) stands -30.5% (active); under `CCCCOC(=O)c1ccc(C(C)C)cc1`, 83.1%.

On to `NCCCN`, for which the growth is 105%.

For the compound `O=C(O)CCCC(=O)O`, the growth was 99.7%. Still for that read-out and setting: under `COc1ccc(-c2cc3c(nn2)-c2ccccc2C3=O)cc1` stands 26.4%.

For a further assay, the system named is A549/ATCC NSCLC. Described as above. As to conditions: 10 µM.
Turning to `CCNc1nc2c(cnn2C)c(=O)[nH]1`, the growth is 109%. Take `O=[N+]([O-])c1cccc(N=Nc2ccc(O)cc2O)c1`: the growth is 93.6%. On to `CC(=O)/C(Cc1ccccc1)=N/O`, for which the growth was 95.4%. On the same count and under the same terms, under `O=[N+]([O-])c1ccccc1N=Nc1ccc(O)cc1O` stands 106%. Still for that read-out and setting: the value for `CCn1c(=O)n(C)c2c(=O)n(C)c(=O)n(C)c21` was 101%. On the same count and under the same terms, the value for `O=P(O)(O)OCC(O)CO` (stereo unspecified) was 97.3%; that for `CCCCCCCCCCC1CO1` (stereo unspecified) was 99.5%. With `CC(=O)OCCO`, the growth was 99.2%.

In the case of `CC(=O)OCC(=O)[C@@]1(O)CC[C@H]2[C@@H]3CC[C@@H]4C[C@H](O)CC[C@]4(C)[C@H]3C(=O)C[C@@]21C`, the growth was 101%. As for `COc1cc2c3cc1Oc1c(OC)c(OC)cc4c1C(Cc1ccc(O)c(c1)Oc1ccc(cc1)CC3N(C)CC2)N(C)CC4` (stereo unspecified), the growth is -33% (active). The same measure, in the same setting: the value for `COc1cccc(/C=N/NC(=S)NC2CC3CCC2C3)c1O` (stereo unspecified) was 43.9%; that for `O=S(=O)(Cc1ccccc1)c1ccccc1` was 98.6%; that for `COc1cc2nn(-c3ccccc3N)nc2cc1OC` was 95.1%. Still for that read-out and setting: under `CC1C(=O)c2ccccc2CC1C(=O)O` (stereo unspecified) stands 93.8%; under `O=[N+]([O-])c1ccc(S(=O)(=O)NN=C2CCCCC2)cc1`, 93.9%; under `CC(=Nc1ccccc1)C1=C(O)C(Cc2cccc(F)c2)NC1=O` (stereo unspecified), 14.3%. `CCOC(=O)c1ccc(NC(=S)P(=O)(c2ccccc2)c2ccccc2)cc1`: the growth is 103%. Same read-out and setting: the value for `COCCOC(=O)c1ccc(C(C)C)cc1` was 79.5%; that for `CCCC(C)OCC(=O)O` (stereo unspecified) was 93.9%. On the same count and under the same terms, under `O=c1[nH][nH]c(=O)c2cc([N+](=O)[O-])ccc12` stands 108%; under `O=[N+]([O-])c1ccc(N=Nc2ccc(O)c3ccccc23)cc1`, 71.1%. On the same count and under the same terms, under `CCCCCCCCO` stands 100%; under `Cn1cnc2nc(Cl)nc(Cl)c21`, 17.2%; under `OCC(O)C(O)C(O)C(O)/C=N/O` (stereo unspecified), 60.9%. For the compound `O=C(O)COCC(=O)O`, the growth is 91.6%.

As to `Cc1ccc(S(=O)(=O)O)c(C)c1`, the growth is 104%. On the same count and under the same terms, under `NC(=S)N/N=C/c1ccc(N)cc1` stands 76%. For the compound `O=c1[nH]nc(SC2CCCCC2)c(=O)[nH]1`, the growth was 91.4%. Take `CC1CC(O)C2C3(C)CCCC2(COC3=O)C12CCC1(CCOC1=O)O2` (stereo unspecified): the growth was 110%. Turning to `CCOc1ccc(Br)cc1/C=N\N=C\c1cc(Br)ccc1OCC`, the growth was 104%.

Take `S=C1CCCCCN1`: the growth is 101%.

Regarding `CC1CCCCN1C(=S)Nc1ccc(S(=O)(=O)N2CCCCC2)cc1` (stereo unspecified), the growth is 101%. The same measure, in the same setting: the value for `COc1cc(C2c3cc4c(cc3C3OC(=O)C2C3CO)OCO4)cc(OC)c1OC` (stereo unspecified) was 14.9%. Consider `CCCCOC(=O)c1ccc(C(C)C)cc1`, for which the growth was 77%.

In the case of `NCCCN`, the growth is 105%. Same read-out and setting: the value for `O=C(O)CCCC(=O)O` was 97.9%; that for `COc1ccc(-c2cc3c(nn2)-c2ccccc2C3=O)cc1` was 2.29% (active).
